Only some compounds are listed: those with a hit (about 14% of all), similar ones and a draw of the others.
Shiga toxin inh: Shiga toxin inhibition. Vero cells, Shiga toxin protein synthesis inhibition reporter. inhibition, % at 38.7 µM. actives 9.2% (n = 290,000); in the data active means inhibition mostly above about 28%, no sharp cut-off; inactive means mostly below about 43%; further: 0% is about no effect
NS1 function inh: blocks influenza NS1 protein function; Potency, µM (highest dose often 46.1 µM), for the others: at the top dose activity, positive = more growth; actives 0.4% (n = 270,000); AID 2326; calls by dose curve; further: potency means the concentration at half of the fitted maximal effect; actives are rising curves; nearly all actives have a fitted effect of over 50% in size
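S. cerevisiae expressing influenza A NS1, grown in glucose, washed, then diluted 1:100 into pH 6.0 -URA galactose medium with 23 nl compound. Growth recovery read as OD600; NS1-free strain serves as control.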
CHX counter: counter-screen hit for Shiga toxin inhibitors, cycloheximide. actives 12% (n = 300,000). cell reporter, cycloheximide protein synthesis inhibition counterscreen. max response, %; in the data active means max response mostly above about 13%, no sharp cut-off; inactive means mostly below about 14%; further: read at 38.3 µM for the half of the compounds with a filed dose; 0% is about no effect
FBPA Giardia inh: Giardia lamblia aldolase inhibition; A8B2U2; purified Giardia FBPA; Potency, µM (doses to about 59.6 µM), for inactives: top-dose activity, negative = inhibition, usual class: inhibitors; actives 0.71% (n = 290,000); AID 2451; further: potency means the concentration at half of the fitted maximal effect; on the % scale 0 is the no-effect control and ±100 the full control effect; nearly all actives have a fitted effect of over 55% in size
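Giardia FBPA (40 nM reagent) was preincubated 10 min at RT with compound (up to 57.5 uM final), then substrate plus GAPDH/TPI/NAD/arsenate coupling system with diaphorase/resazurin was added; resorufin fluorescence (525/598 nm) was read after 20 min.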
LmPK inhibitor: inhibitors of Leishmania mexicana pyruvate kinase; purified LmPK, Kinase-Glo ATP luminescence, 1 h; Q27686; AID 1721; actives 0.37% (n = 290,000); Potency, µM (top dose mostly 57.5 µM), for the others: at the highest dose activity change, negative = inhibition, hits mostly inhibitors; further: potency means the concentration at half of the fitted maximal effect; on the % scale 0 is the no-effect control and ±100 the full control effect
Target sequence (Q27686 whole entry, looked up): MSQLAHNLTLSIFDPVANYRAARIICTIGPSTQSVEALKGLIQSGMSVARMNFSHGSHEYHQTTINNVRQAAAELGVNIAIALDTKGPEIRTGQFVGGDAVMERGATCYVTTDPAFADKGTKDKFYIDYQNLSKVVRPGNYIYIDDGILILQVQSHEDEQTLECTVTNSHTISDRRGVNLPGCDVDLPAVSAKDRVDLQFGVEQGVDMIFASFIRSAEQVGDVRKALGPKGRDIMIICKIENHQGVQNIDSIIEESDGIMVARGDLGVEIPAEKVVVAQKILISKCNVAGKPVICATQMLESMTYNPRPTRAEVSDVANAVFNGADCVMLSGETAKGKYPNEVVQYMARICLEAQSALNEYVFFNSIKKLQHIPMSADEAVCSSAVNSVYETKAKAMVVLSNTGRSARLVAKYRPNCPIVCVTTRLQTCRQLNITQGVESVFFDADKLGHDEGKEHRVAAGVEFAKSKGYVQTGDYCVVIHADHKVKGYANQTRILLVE
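Kinase-Glo luminescence read after 1 h RT reaction of 0.1 nM LmPK with 0.5 mM PEP and 0.1 mM ADP. Activity scaled between uninhibited and enzyme-free controls.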
Numbers without * were called inactive; i = inactive; u = inconclusive; x = no result shown; [ ] = dose if it differs, or a comment. Unless noted, the call rests on the fitted dose curve; in most records, active means well fitted curve in the direction sought with a large enough effect; inconclusive means small, poorly fitted or top-dose-only effect, or another doubt; inactive means no such curve, though single readings can be large; an effect the other way counts as inactive or inconclusive.

SMILES	Shiga toxin inh	NS1 function inh	CHX counter	FBPA Giardia inh	LmPK inhibitor
O=C1OCc2cc(-n3cccc3)ccc21	28	x	17*	0%	10%
C=CCOC(=O)C(C(C)=O)C(NC(=O)OC)c1cccc(C)c1 (stereo not given)	x	x	x	0%[12.9 µM]	x
COc1ccc(CN(C(=O)/C=C/c2ccccc2Cl)C2CCS(=O)(=O)C2)cc1 (stereo not given)	54	20%	34*	12%	-1%
CS(=O)(=O)N1CCC2(CCCN(c3ccccn3)C2)CC1	x	x	x	-6%	x
O=C1/C(=C\c2ccccc2)SC(=S)N1CCC(=O)N1CCCCC1CCO (stereo not given)	39*	-19%	35*	5%	-3%
O=C(O)c1ccccc1N/N=C/C1=C(N2CCOCC2)C(=C\c2ccccc2)/CC1	59*	4%	15	-5%	2%
CCOc1ccccc1C(=O)Nc1nnc(CC)s1	25*	-16%	14*	-6%	-5%
Cc1ccc(-c2nc3ccccc3[nH]2)cc1NC(=O)c1sc2cc(Cl)ccc2c1Cl	54	-23%	20*	-8%	-1%
Cc1cccc([C@H]2[C@@H]3C=CC(C)C[C@@H]3C(=O)N2Cc2ccccc2)c1 (stereo not given in full)	i	x	1	2%[89.2 µM]	x
COc1ccc2nc(NC(=O)c3ccccc3[N+](=O)[O-])sc2c1	71*	5%	40*	-7%	-1%
Cn1cccc1/C=N/NC(=O)c1ccccn1	84*	-3%	31*	u	u
CCCCN(C)C(=O)c1cc2cc3ccc(OC)cc3nc2s1	57*	-57%	25*	-6%	14µM*
COc1ccc2cc(CCNC(=O)c3ccc(S(=O)(=O)N4CCOCC4)cc3)c(=O)[nH]c2c1	-4	-19%	8	4%	1%
S=c1[nH]ncn1/N=C/c1ccccc1	-9	3%	-2	u	-1%
CC(c1ccccc1)N1CCn2c(nc3cc(NC(=O)c4cccs4)ccc32)C1 (stereo not given)	26	-56%	21*	-8%	2%
CCOC(=O)N1CCN(C(=O)c2cc3c(=O)n4ccccc4nc3s2)CC1	6	-11%	-2	x	-4%
CC1(C)C[C@@H]2C(=O)CCC3O[C@@]3(C)CCC21 (stereo not given in full)	x	x	x	3%	x
CN(C)C1C(=O)C(C(N)=O)=C(O)[C@@]2(O)C(=O)C3=C(O)c4c(O)ccc(Cl)c4[C@@H](O)C3C[C@@H]12 (stereo not given in full)	x	19%	x	u	x
CCN1C(=O)[C@H]2[C@H]3[C@H](O)[C@H](O)C/C(=N/OCC[C@H]4C=C[C@H](OC(C)=O)[C@@H](COC(C)=O)O4)[C@@H]3CC[C@@H]2C1=O	x	x	x	-5%[12.9 µM]	x
OCC[C@@H]1C[C@@H](O)[C@H](O)[C@]2(Cc3ccccc3O2)O1	-10	-6%	1	1%	-4%
COc1ccc(C(=O)NCCCOC(C)C)cc1OC1CCN(C(C)=O)CC1	96*	-6%	36*	5%	-2%
COc1cc(OC)cc(C(=O)NCC(=O)OCc2cc(=O)oc3cc(OC)ccc23)c1	-8	-1%	-3	-2%	6%
Cc1[nH]c2ccccc2c1/C=N/Nc1nc(Nc2ccccc2)nc(N2CCOCC2)n1	16	-54%	20*	-9%	-1%
Cc1ccc(NC(=O)c2c(C(F)(F)F)nn(C)c2SCc2ccc(Cl)cc2)cc1C	46*	14%	22*	-1%	3%
CC(C)c1ccccc1NC(=S)NCC1(N(C)C)CCCCC1	-16	2%	-1	x	-3%
SMILES	Shiga toxin inh	NS1 function inh	CHX counter	FBPA Giardia inh	LmPK inhibitor
Nc1[nH]ncc1N=Nc1ccc(Cl)cc1	98*	-62%	55*	0%	0%
Cc1onc(-c2ccccc2)c1C(=O)N/N=C/c1cc2c(cc1Br)OCO2	-2	4%	-3	3%	-1%
COc1cc(/C=N/Nc2ccc(Cl)cc2)ccc1OC(=O)c1cccs1	14	-19%	16*	-4%	0%
COc1ccc(C(=O)NCc2nnc(SCC(=O)Nc3cc(Cl)ccc3OC)o2)cc1	1	0%	5	-2%	3%
CCCCc1cc(=O)oc2cc(OCC(=O)N(CC)CC)ccc12	-6	-16%	1	0%	-8%
COCCn1c(=O)c(CCc2ccccc2)nc2cnc(Oc3ccccc3)nc21	x	x	x	-5%	x
CC1C(c2ccccc2)N(C)C(c2ccccc2)CC1(O)c1ccccc1 (stereo not given)	19	10%	9	13%	7%
CCCc1cc(C(=O)Nc2ccc(F)cc2F)no1	74*	-12%	58*	-2%	12%
Cc1csc(C(=O)O)c1NC(=O)c1c(Cl)cccc1Cl	-4	-5%	-2	3%	0%
CCOc1ccccc1NC(=O)c1cccc(S(=O)(=O)N(Cc2ccccc2)c2ccccc2OC)c1	-10	1%	-2	-3%	1%
O=C(CN1CCOCC1)c1ccc(Br)cc1	7	-38%	6	-17%	6%
COc1ccc(/C=C2/SC(=S)N(CCCC(=O)Nc3cccc(O)c3)C2=O)cc1	45*	10%	35*	1%	5%
Cc1[nH]c(C)c(S(=O)(=O)NCc2ccc(F)cc2)c1C(=O)N1CCCC1	-2	-7%	-6	x	4%
CN(c1ccc(F)cc1)S(=O)(=O)c1ccc(Cl)c(C(=O)Nc2ccc3c(c2)CCC3)c1	18	17%	-1	1%	-2%
COc1ccc(-c2cc(C(=O)Nc3ccc(C(N)=O)cc3)c3ccccc3n2)cc1	65*	-9%	16*	2%	0%
CCN1CCN(c2ccc(NC(=O)c3ccccc3F)cc2Cl)CC1	115*	x	19*	-6%	-6%
COc1cccc(-c2nc(CS(=O)(=O)CC(=O)Nc3ccccc3Cl)c(C)o2)c1	8	13%	2	-13%	-6%
Cc1nc2sc3c(c2c(=O)n1/N=C/c1ccco1)CCCC3	-20	-2%	16	7%	8%
COc1cc(/C=N/NC(=O)c2ccc3c(c2)OCCO3)c(Br)c(Br)c1O	30	7%	32*	x	4%
O=C(Nc1ccc(S(=O)(=O)Nc2ncccn2)cc1)c1cccc(S(=O)(=O)N2CCOCC2)c1	-4	1%	9	16%	1%
CC(=O)c1c(O)c(C)c(-c2ccccc2)n(-c2ccccc2)c1=O	22	-2%	-4	0%	3%
O=C(Nc1cccc([N+](=O)[O-])c1)C1C2CCCCC21 (stereo not given)	16	4%	3	7%	1%
N/C(=N\OC(=O)c1ccc(Cl)c(Cl)c1)c1ccccn1	107*	-130%	19*	4%	-29%
CCCCOC(=O)c1ccc(NC(=O)c2c(OC)cccc2OC)cc1	21	0%	1	-4%	4%
COc1ccc(C(=O)Nc2cc(Cl)ccc2Cl)c(OC)n1	21	-1%	18*	8%	-13%
SMILES	Shiga toxin inh	NS1 function inh	CHX counter	FBPA Giardia inh	LmPK inhibitor
C=CCn1c(SCC(=O)NC2CCS(=O)(=O)C2)nnc1-c1cc2c(s1)CCC(CC)C2 (stereo not given)	63	-8%	25*	2%	2%
COc1ccccc1-c1cc(=O)c2cc(O)ccc2o1	x	x	x	0%	x
C=CCNC(=O)Nc1ccc2nc(C)sc2c1	24	-36%	14	2%	9%
CCN(CC)S(=O)(=O)c1cc(OC)c(Cl)cc1Cl	-2	-89%	28*	5%	0%
O=[N+]([O-])c1cccc(CSc2nnc3ccccn23)c1	44	-3%	-2	0%	-1%
N#CCOC(=O)/C=C/c1ccc2c(c1)OCO2	67	-2%	22*	-2%	-10%

Compound activity deposited in PubChem by National Center for Advancing Translational Sciences (NCATS).
